For five compounds, composite z-score and z-score results are on record in PubChem BioAssay.

Test [1] in a line: small molecules captured by biotinylated probe aFSTL3 – biochemical, small-molecule microarray, fluorescence 635/667, stem cell growth factor project, primary screen (AID 1064).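 Further: measures binding of the biotinylated anti-FSTL3 antibody to printed compounds.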 The following applies: higher = more signal.
A short description of test [2]: binders from COS7 lysate, DM2A8 probe, primary screen, torsin A project, cell lysate, small-molecule microarray, fluorescence 635/667 (AID 1065). The following applies: higher = more signal, COS7 lysate expressing mutant human TOR1A.
The nature of test [3]: small molecules captured by biotinylated probe aFGF2 – biochemical, small-molecule microarray, fluorescence 635/667, stem cell growth factor project, primary screen (AID 1067).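 Further: measures binding of biotinylated aFGF2 protein to printed compounds on slides; z-score merges feature fluorescence and signal-to-noise across triplicate slides.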 The note with it: higher = more signal.
Test [4] is described as follows: small molecules captured by biotinylated probe aFGF10 – biochemical, small-molecule microarray, fluorescence 635/667, stem cell growth factor project, primary screen (AID 1071).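 Further: score merges 667 nm spot intensity and signal to noise from triplicate slides.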 The note with it: higher = more signal.
For test [5], the target named is Neurogenic locus notch homolog protein 2 (Homo sapiens) (UniProt Q04721). Nature of the test: small molecules binding Notch2 protein – biochemical, small-molecule microarray, 635 nm fluorescence, stem cell growth factors, primary screen (AID 1073). The following applies: higher = more signal.
For test [6], the target named is Pro-neuregulin-1, membrane-bound isoform (Homo sapiens) (UniProt Q02297). Nature of the test: small molecules binding neuregulin-1 protein – biochemical, small-molecule microarray, fluorescence 635/667, psychiatric disease protein project, primary screen (AID 1075).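 Further: score combines 667 nm spot fluorescence with signal to noise.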 The following applies: NRG1 binding, 635 nm fluorescence, higher = more signal.
Test [7] has as its system Neuregulin-1 EGF-like domain. Description: small molecules binding NRG1 EGF domain – biochemical, small-molecule microarray, 635 nm fluorescence, primary screen (AID 1081).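 Further: binding of the protein to compounds printed on small-molecule microarray slides.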 The following applies: higher = more signal.
Test [8] can be described thus: FRG1 expression reporter modulators in myotubes – cell-based, C2C12 myotubes, firefly/Renilla luciferase, luminescence, FRG1 inhibition for FSHD, primary screen (AID 1084). The following applies: FRG1 promoter luciferase, higher = more signal, called active from +8 up or from −8 down.
Test [9] is described as follows: small molecules captured by biotinylated probe aFST – biochemical, small-molecule microarray, fluorescence 635/667, stem cell growth factor project, primary screen (AID 1086).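 Further: score merges 667 nm fluorescence with signal-to-noise of each printed compound spot.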 The following applies: higher = more signal.
Test [10] in a line: binders of probe aHhip on microarray, primary screen, stem cell growth factor project, biochemical, small-molecule microarray, fluorescence 635/667 (AID 1087).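 Further: score merges spot fluorescence at 667nm with spot signal to noise ratio.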 The note with it: higher = more signal.
The test system of test [11] is PRMT1 (protein arginine N-methyltransferase 1). Description: small molecules binding arginine methyltransferase PRMT1 – biochemical, small-molecule microarray, 635 nm fluorescence, primary screen (AID 1088).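 Further: binding of Prmt1 protein to compounds spotted on small-molecule microarray slides.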 The note with it: higher = more signal.
Test [12] in a line: growth effects on S. cerevisiae YJM789 – YJM789 clinical isolate, OD600, 24 h, basal, primary screen (AID 1089).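 Further: growth of clinical yeast isolate S. cerevisiae YJM 789 seeded 1000 cells per well; test concentration not given here.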 The note with it: higher = more signal, called active from +8 up or from −8 down.
Test [13] is described as follows: S. pombe growth modifiers, basal conditions – strain 972, OD600, 24 h, no modulator, primary screen (AID 1090).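 Further: basal condition with compound alone and no growth modifier present; test concentration not given here.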 The following applies: S. pombe 972 growth, higher = more signal, called active from +8 up or from −8 down.
Test [14] is described as follows: budding yeast growth modifiers under rapamycin – strain BY4716, OD600, 96 h, primary screen (AID 1091). Further: test concentration not given here. The following applies: S. cerevisiae BY4716 + rapamycin, higher = more signal, called active from +8 up or from −8 down.
Test [15] deals with Torsin-1A-interacting protein 2 (Homo sapiens) (UniProt Q8NFQ8). Nature of the test: small molecules binding lysate-expressed LULL1 – cell lysate, human LULL1 lysate, 635/667 nm fluorescence, primary screen (AID 1092).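 Further: probe is lysate of COS7 cells overexpressing human LULL1; score merges per-feature 667 nm fluorescence with signal-to-noise.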 The following applies: small-molecule microarray, hLULL1 lysate binding, 635 nm fluorescence; higher = more signal.
The nature of test [16]: optical density change of DRC41 E. coli – strain DRC41, OD650, 24 h, E. coli filamentation project, primary screen (AID 1093).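 Further: MC1000 strain lacking acrAB efflux and sulA so SOS filamentation is blocked; test concentration not given here.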 The note with it: E. coli DRC41 growth, higher = more signal, called active from +8 up or from −8 down.
A short description of test [17]: probe aLefty2 binding to arrayed compounds – biochemical, biotinylated probe, 635/667 nm fluorescence, primary screen (AID 1094).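 Further: score merges spot fluorescence near 667 nm with spot signal-to-noise ratio.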 The note with it: small-molecule microarray, higher = more signal.
Test [18] deals with Noggin (protein binding on small-molecule microarray). Nature of the test: small molecules binding Noggin protein – biochemical, 635/667 nm fluorescence, primary screen (AID 1095).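 Further: score merges 667 nm feature fluorescence with signal to noise over triplicate slides.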 The following applies: 635 nm fluorescence, higher = more signal.
Test [19] addresses Neurogenic locus notch homolog protein 3 (Homo sapiens) (UniProt Q9UM47). Nature of the test: small molecules binding NOTCH3 protein – biochemical, 635/667 nm fluorescence, primary screen (AID 1096). The following applies: small-molecule microarray, 635 nm fluorescence, higher = more signal.
Test [20] can be described thus: probe aEGFR binding to arrayed compounds – biochemical, biotinylated probe, 635/667 nm fluorescence, primary screen (AID 1097).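 Further: probe is a biotinylated anti-EGFR antibody binding compounds printed on slides; score combines fluorescence near 667 nm and signal to noise of each spot.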 The following applies: small-molecule microarray, higher = more signal.

SMILES strings stand for the structures. Active and inactive are the calls of the source.

Sequence of Torsin-1A-interacting protein 2 (Homo sapiens) (Q8NFQ8 whole entry, looked up): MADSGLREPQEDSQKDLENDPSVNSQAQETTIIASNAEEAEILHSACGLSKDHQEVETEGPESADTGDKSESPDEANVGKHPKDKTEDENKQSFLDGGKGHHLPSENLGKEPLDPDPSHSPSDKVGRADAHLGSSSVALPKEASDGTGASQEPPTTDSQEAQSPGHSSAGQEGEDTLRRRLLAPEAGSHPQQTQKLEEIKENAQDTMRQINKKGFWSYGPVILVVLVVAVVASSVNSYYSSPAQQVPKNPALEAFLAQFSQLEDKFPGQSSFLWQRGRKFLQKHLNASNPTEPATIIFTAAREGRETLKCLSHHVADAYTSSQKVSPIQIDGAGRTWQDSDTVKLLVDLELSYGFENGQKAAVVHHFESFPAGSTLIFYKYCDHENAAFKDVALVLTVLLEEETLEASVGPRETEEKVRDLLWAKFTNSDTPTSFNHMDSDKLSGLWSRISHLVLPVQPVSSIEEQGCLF
Sequence of Neurogenic locus notch homolog protein 2 (Homo sapiens) (Q04721 whole entry, looked up, canonical isoform): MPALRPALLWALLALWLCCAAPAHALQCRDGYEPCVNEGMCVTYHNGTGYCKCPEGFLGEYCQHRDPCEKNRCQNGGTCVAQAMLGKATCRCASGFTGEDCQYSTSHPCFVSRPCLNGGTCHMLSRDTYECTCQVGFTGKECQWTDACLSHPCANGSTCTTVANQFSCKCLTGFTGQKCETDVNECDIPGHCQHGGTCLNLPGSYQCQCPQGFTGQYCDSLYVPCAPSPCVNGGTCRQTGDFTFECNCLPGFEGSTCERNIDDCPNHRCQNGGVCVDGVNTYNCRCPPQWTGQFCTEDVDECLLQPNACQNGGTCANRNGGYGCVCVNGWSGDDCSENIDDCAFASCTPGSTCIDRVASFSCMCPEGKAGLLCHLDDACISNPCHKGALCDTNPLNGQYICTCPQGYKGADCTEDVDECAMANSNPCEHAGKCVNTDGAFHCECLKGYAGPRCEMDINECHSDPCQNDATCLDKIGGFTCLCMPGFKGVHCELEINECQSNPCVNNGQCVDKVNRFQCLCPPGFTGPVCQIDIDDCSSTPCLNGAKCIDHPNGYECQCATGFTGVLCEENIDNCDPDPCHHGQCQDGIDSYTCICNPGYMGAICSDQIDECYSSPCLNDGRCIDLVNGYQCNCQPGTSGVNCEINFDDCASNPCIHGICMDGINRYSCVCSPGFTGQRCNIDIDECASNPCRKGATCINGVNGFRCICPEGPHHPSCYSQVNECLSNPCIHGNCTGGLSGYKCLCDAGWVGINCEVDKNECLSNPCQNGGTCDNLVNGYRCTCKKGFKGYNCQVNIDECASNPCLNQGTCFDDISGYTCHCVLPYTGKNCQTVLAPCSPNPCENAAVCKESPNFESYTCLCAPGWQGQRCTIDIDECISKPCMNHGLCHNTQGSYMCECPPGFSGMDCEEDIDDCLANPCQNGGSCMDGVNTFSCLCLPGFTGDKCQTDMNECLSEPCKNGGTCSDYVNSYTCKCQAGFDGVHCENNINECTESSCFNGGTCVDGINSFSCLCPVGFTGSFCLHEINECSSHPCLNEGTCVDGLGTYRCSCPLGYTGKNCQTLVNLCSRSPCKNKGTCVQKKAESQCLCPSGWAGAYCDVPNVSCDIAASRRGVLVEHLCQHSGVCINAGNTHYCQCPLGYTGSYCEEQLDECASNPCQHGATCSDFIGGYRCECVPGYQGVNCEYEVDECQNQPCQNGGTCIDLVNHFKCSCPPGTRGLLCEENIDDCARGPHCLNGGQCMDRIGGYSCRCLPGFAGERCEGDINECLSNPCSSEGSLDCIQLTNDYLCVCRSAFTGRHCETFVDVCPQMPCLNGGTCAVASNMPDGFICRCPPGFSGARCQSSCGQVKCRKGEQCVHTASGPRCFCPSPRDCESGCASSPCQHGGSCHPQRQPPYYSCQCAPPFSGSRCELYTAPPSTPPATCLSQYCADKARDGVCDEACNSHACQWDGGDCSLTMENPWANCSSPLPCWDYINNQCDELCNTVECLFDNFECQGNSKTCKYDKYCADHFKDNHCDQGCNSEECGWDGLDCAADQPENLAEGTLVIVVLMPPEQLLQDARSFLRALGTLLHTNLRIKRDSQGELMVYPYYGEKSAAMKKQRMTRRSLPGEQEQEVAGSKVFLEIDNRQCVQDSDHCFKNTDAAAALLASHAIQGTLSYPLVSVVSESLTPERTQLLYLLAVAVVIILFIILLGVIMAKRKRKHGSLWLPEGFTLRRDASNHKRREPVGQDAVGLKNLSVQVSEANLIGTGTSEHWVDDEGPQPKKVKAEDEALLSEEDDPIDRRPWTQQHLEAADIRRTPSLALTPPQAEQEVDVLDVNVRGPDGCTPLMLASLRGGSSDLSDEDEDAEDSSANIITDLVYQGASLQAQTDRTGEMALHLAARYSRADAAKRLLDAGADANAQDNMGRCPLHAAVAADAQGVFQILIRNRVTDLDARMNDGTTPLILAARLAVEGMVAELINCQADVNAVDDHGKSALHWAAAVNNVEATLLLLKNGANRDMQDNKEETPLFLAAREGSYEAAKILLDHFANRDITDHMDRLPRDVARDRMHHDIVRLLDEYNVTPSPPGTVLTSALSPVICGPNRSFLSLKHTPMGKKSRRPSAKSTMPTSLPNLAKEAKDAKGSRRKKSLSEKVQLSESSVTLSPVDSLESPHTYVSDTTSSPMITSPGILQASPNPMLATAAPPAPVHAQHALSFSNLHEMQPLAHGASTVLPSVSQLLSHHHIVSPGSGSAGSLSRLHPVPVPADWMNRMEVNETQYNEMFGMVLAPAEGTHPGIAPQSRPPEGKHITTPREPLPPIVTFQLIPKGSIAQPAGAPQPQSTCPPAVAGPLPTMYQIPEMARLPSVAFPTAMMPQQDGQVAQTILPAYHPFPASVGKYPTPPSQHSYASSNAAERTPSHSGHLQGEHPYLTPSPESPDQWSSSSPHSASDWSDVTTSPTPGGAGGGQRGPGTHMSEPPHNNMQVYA
Sequence of Pro-neuregulin-1, membrane-bound isoform (Homo sapiens) (Q02297 whole entry, looked up, the tested form may be a part, canonical isoform): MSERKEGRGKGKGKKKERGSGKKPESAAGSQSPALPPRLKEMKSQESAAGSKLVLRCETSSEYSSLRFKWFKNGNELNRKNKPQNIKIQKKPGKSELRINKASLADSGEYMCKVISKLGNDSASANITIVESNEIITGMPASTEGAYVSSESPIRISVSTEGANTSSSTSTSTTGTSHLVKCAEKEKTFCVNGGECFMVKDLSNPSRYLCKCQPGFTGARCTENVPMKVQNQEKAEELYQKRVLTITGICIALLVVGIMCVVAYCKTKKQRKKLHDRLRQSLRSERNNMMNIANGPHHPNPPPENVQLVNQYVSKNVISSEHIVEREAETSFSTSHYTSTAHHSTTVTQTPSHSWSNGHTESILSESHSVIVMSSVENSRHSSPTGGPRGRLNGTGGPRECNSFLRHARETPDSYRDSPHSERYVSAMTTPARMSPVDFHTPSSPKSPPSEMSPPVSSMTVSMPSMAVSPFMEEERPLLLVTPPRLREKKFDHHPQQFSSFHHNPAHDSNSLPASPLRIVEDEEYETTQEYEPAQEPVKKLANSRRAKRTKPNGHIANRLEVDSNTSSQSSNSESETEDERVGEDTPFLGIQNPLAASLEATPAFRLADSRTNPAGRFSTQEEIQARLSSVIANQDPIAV

As for `CCOC(=O)CCN1C(=O)[C@H]2[C@H]3[C@H](O)[C@H](O)CC(=NNC(=O)OCc4ccc(OC)cc4)[C@H]3CC[C@H]2C1=O`, the composite z-score in [1] was -0.41; in test [2], 0.339; in [3] it was -0.116; in test [4] it was 0.155; in test [5] it was 0.68; in [6], 0.0204. The composite z-score in test [7] was 0.0944; in test [9], 0.245; in test [10], -0.329; in test [11], 0.271; in test [15], 0.282; in [17], 0.0108. The composite z-score was 0.335 in [18], 0.316 in test [19] and 0.0289 in test [20]. For the same compound, the z-score was -0.971 (inactive) in test [8]; 0.0811 (inactive) in test [12]; -0.257 (inactive) in test [13]; -0.577 (inactive) in [14]; -0.31 (inactive) in test [16].
In the case of `CC(C)CON=C1[C@H]2CCn3c(=O)n(C)c(=O)n3[C@H]2[C@H](O)[C@@H]2O[C@H]12`, the composite z-score in test [1] was -0.553; in [2], -0.0908; in [3] it was -0.136; in test [4] it was 0.469; in [5], 0.493; in test [6] it was 0.288. The composite z-score in test [7] was 0.157; in [9], -0.0694; in test [10], 0.0505; in [11] it was -0.117; in [15], -0.0761; in test [17] it was -0.112. Besides, the figures for the composite z-score in test [18], in test [19] and in [20] were 0.757, 0.861 and 0.006, respectively. The z-score is -0.0014 (inactive) in test [8]; 0.0116 (inactive) in [12]; -0.08 (inactive) in [13]; -0.6 (inactive) in test [14]; 0.253 (inactive) in test [16].
For `CC(C)CON=C1C[C@@H](O)[C@@H](O)[C@@H]2[C@@H]3C(=O)N(C(C)(C)C)C(=O)[C@@H]3CC[C@@H]12`, the composite z-score was -0.7 in test [1]; 2.77 in test [2]; -0.243 in [3]; -0.541 in test [4]; -0.483 in [5]; -0.517 in test [6]. The composite z-score in test [7] was 0.694; in [9], -0.0117; in test [10], -0.303; in test [11] it was 1.37; in test [15], -0.495; in test [17], -0.317. Further, the composite z-score is 1.02 in test [18], -0.269 in test [19] and -0.0638 in test [20]. The z-score is 0.0071 (inactive) in test [8]; 0.118 (inactive) in test [12]; -0.182 (inactive) in test [13]; -0.147 (inactive) in [14]; 0.222 (inactive) in test [16].
With `CCN1C(=O)[C@H]2[C@H]3[C@H](O)[C@H](O)CC(=NOCC[C@@H]4C=C[C@H](OC(C)=O)[C@@H](COC(C)=O)O4)[C@@H]3CC[C@H]2C1=O`, the composite z-score was -0.298 in test [1]; 0.198 in [2]; -0.0085 in [3]; 0.547 in [4]; 0.522 in test [5]; 0.0776 in test [6]. Also, the composite z-score in test [7] is 0.314; in test [9] it was 0.186; in test [10] it was 0.259; in test [11], -0.001; in test [15], 0.506; in test [17] it was 0.0819. The composite z-score is 0.478 in test [18], 1 in [19] and -0.0208 in test [20]. Besides, the z-score in test [8] was 0.511 (inactive); in test [12], 0.826 (inactive); in test [13] it was -0.473 (inactive); in [14] it was 0.0739 (inactive); in [16] it was 0.0628 (inactive).
Regarding `CCCNC(=O)OC[C@H]1O[C@H](CCON=C[C@@H](NS(=O)(=O)c2ccc(C)cc2)[C@H](C)C=CCC(=O)OC)C=C[C@@H]1Oc1ccc(OC)cc1`, the composite z-score in test [1] was -0.341; in test [2], 0.724; in test [3], -0.0425; in test [4], -0.183; in test [5], -0.127; in [6], -0.703. For the same compound, the composite z-score in test [7] was -0.83; in test [9] it was 0.118; in test [10], -0.0994; in [11] it was 0.409; in test [15], -0.0006; in test [17] it was -0.181. Besides, the figures for the composite z-score in test [18], in test [19] and in [20] were 0.0599, -0.0703 and -0.0443, respectively. Further, the z-score in test [8] was -0.122 (inactive); in test [12], -1.21 (inactive); in test [13] it was 0.331 (inactive); in test [14] it was -0.148 (inactive); in test [16], -0.0353 (inactive).
